Assays:
[1] = biological target: Tyrosine-protein kinase CSK (Homo sapiens) (UniProt P41240); settings: at 1 µM;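 also: each value is an averaged inhibition reading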
[2] = biological target: T1, Discoidin domain-containing receptor 2 (Homo sapiens) (UniProt Q16832); settings: at 0.1 µM
T1 sequence (whole entry): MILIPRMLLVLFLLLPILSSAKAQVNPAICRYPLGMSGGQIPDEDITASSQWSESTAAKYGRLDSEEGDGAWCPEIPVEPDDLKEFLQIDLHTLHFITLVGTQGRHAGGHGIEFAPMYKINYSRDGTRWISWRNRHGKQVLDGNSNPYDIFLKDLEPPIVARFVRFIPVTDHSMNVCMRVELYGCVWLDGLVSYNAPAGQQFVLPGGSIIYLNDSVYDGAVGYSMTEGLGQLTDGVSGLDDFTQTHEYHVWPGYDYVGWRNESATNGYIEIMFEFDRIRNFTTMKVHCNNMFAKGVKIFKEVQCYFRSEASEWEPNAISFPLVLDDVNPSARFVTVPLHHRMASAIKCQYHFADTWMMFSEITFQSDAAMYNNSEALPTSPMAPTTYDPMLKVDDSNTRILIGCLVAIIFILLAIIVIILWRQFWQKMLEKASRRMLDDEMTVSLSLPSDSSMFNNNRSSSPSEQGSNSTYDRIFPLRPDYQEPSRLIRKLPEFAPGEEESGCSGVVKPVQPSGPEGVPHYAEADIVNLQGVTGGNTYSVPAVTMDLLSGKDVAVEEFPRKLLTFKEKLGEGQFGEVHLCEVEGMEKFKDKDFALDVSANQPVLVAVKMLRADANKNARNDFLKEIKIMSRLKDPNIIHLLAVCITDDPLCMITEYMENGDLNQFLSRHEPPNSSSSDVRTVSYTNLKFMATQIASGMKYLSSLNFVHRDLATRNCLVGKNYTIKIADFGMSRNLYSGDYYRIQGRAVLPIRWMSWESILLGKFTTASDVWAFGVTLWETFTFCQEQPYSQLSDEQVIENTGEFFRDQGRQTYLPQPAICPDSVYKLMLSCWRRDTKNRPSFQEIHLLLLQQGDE

[3] = biological target: T1, Discoidin domain-containing receptor 2 (Homo sapiens); settings: at 1 µM
[4] = biological target: Epidermal growth factor receptor (Homo sapiens) (UniProt P00533); settings: at 0.1 µM
[5] = biological target: Epidermal growth factor receptor (Homo sapiens) (UniProt P00533); settings: at 1 µM
[6] = test system: Epidermal growth factor receptor (Homo sapiens), P00533 [L858R]; settings: at 0.1 µM
[7] = test system: Epidermal growth factor receptor (Homo sapiens), P00533 [L858R]; settings: at 1 µM
[8] = test system: Epidermal growth factor receptor (Homo sapiens), P00533 [L861Q]; settings: at 0.1 µM
[9] = test system: Epidermal growth factor receptor (Homo sapiens), P00533 [L861Q]; settings: at 1 µM
[10] = test system: Epidermal growth factor receptor (Homo sapiens), P00533 [T790M]; settings: at 0.1 µM

Epidermal growth factor receptor (Homo sapiens), P00533 [L858R], sequence (P00533 whole entry L858R): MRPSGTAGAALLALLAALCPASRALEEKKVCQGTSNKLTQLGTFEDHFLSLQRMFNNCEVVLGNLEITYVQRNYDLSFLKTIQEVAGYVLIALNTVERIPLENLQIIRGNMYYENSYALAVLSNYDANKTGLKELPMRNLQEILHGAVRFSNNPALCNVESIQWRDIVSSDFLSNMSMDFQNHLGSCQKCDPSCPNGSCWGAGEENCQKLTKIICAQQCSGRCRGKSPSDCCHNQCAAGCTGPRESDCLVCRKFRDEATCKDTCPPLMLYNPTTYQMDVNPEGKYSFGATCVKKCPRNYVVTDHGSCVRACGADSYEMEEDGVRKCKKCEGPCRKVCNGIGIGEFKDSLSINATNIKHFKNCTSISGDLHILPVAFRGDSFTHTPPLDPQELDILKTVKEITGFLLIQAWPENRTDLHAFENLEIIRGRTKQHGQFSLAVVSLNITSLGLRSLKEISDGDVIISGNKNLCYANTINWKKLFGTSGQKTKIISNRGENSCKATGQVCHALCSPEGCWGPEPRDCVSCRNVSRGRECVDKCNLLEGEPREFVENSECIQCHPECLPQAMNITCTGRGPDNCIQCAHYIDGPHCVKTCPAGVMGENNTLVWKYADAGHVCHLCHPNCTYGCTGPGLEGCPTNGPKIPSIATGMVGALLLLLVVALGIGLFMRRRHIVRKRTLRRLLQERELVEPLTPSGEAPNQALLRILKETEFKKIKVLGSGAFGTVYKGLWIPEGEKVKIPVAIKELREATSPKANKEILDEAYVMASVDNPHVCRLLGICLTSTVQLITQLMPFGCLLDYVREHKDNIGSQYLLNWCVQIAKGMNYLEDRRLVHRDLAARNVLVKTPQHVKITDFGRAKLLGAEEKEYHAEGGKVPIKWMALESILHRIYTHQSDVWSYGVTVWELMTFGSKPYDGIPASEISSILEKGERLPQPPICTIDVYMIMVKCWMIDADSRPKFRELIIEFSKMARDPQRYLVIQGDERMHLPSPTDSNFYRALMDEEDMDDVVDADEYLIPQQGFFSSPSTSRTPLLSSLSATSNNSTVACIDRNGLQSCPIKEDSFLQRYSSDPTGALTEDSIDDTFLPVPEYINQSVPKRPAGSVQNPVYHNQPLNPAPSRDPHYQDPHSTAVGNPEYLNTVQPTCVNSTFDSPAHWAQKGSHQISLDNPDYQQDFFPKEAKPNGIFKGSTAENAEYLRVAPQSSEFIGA
Epidermal growth factor receptor (Homo sapiens), sequence (P00533 whole entry): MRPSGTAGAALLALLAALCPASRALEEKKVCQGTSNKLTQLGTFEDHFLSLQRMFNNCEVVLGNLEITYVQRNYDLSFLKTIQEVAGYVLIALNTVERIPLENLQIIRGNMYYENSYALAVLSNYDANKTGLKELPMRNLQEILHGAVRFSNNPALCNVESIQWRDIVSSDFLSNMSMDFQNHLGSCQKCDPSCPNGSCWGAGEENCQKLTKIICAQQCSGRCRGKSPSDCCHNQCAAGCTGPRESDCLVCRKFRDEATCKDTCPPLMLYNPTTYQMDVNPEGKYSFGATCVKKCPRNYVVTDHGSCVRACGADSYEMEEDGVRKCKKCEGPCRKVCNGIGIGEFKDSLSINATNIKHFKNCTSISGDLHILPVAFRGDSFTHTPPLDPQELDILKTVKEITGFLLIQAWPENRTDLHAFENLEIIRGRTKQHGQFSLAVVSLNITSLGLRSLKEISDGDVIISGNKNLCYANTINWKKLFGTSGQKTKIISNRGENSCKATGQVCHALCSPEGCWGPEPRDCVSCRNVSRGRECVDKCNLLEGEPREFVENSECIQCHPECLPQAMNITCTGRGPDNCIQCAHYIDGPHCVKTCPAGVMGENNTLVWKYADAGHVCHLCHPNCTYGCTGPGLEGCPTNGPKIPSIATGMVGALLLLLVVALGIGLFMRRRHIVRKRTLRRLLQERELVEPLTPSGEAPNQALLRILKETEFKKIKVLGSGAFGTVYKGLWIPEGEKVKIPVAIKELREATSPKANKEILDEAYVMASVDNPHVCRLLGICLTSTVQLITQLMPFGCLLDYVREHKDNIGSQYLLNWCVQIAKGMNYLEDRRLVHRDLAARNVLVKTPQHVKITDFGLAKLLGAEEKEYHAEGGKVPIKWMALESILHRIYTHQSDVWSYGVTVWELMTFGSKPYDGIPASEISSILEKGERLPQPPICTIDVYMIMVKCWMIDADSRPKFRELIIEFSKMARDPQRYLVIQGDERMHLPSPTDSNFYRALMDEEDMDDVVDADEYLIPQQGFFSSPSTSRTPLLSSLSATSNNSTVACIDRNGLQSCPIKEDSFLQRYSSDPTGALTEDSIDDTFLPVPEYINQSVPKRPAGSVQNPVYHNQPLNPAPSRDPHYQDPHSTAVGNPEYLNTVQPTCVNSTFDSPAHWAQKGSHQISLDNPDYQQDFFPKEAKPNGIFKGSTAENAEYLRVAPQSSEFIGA
Tyrosine-protein kinase CSK (Homo sapiens), sequence (P41240 2-450 limits assumed): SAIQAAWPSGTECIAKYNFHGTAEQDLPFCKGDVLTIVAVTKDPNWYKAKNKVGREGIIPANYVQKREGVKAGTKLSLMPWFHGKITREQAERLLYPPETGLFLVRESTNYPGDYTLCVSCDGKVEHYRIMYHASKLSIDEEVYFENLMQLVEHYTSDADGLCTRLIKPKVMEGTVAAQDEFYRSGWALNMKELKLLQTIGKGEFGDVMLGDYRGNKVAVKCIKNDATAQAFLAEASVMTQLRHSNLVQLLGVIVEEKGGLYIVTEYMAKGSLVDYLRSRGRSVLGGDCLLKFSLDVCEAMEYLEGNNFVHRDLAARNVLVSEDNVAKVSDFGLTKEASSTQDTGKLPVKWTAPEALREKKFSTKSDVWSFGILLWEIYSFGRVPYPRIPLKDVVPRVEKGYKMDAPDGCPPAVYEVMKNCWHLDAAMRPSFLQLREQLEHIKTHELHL
Epidermal growth factor receptor (Homo sapiens), P00533 [L861Q], sequence (P00533 whole entry L861Q): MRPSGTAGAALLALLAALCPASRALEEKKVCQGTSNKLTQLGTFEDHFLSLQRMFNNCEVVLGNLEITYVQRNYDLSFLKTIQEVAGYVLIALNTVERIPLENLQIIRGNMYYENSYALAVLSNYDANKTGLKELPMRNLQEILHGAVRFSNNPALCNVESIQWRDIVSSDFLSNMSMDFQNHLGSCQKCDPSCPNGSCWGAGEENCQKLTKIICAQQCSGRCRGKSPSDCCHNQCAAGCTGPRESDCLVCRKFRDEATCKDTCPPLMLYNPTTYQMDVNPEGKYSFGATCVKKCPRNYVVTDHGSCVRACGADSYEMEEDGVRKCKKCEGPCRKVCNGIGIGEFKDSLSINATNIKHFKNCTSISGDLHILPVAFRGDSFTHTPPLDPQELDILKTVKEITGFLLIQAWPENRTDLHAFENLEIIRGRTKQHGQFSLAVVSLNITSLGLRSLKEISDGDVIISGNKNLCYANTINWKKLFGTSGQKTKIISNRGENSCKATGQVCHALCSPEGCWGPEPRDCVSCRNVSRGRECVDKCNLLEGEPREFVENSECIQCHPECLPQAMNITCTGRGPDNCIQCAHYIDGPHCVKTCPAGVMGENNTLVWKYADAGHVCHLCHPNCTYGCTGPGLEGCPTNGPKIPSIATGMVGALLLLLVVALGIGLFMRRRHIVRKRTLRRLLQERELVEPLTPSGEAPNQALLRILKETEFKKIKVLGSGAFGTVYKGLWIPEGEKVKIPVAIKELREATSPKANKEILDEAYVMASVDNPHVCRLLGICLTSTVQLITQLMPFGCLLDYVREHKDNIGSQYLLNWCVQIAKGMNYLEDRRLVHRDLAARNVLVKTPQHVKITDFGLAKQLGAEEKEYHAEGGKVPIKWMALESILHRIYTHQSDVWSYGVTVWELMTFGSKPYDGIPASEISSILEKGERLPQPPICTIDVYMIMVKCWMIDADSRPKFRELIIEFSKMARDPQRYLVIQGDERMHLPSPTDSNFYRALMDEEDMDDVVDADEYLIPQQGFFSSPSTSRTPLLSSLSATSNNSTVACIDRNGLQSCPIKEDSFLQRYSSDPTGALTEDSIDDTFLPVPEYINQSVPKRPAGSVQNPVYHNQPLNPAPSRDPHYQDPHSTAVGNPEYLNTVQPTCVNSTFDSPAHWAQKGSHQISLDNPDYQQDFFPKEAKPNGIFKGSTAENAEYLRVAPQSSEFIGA

Row | SMILES | inhibition [1] | inhibition [2] | inhibition [3] | inhibition [4] | inhibition [5] | inhibition [6] | inhibition [7] | inhibition [8] | inhibition [9] | inhibition [10]
1 | CC(=O)NCc1cccc(C#Cc2cncnc2Nc2ccc(OCc3cccc(F)c3)c(Cl)c2)c1 | -2.55% | 1.32% | 1.46% | 61.2% | 75.8% | 10.4% | 54.2% | 24% | 42.1% | -1.44%
2 | CN(C)CCOc1ccc(-c2nc(-c3ccncc3)c(-c3ccc4c(c3)CC/C4=N\O)[nH]2)cc1 | 2.75% | 1.41% | 0.64% | 2.89% | 2.4% | 5% | 9.64% | 2.57% | 8.13% | 2.18%
3 | COc1ccc(-c2cc(-c3c[nH]nc3-c3ccccn3)ccn2)cc1 | 10.3% | 2.09% | 3.66% | 1.65% | 6.06% | 1.51% | 8.95% | 4.61% | 4.33% | 2.05%
4 | CCn1c(-c2nonc2N)nc2ccccc21 | -0.41% | 1.73% | 2.19% | 2.08% | 1.93% | 3.02% | 0.86% | 1.96% | 0.53% | -0.1%
5 | CNC(=O)c1cccc(C#Cc2cncnc2Nc2ccc(OCc3cccc(F)c3)c(Cl)c2)c1 | 3.24% | 0.18% | 4.52% | 62.1% | 82.2% | 13.8% | 62.1% | 25.9% | 45.7% | 1.03%
6 | Clc1ccc(-c2nn3ncccc3c2-c2ccnc(Nc3ccccc3)n2)cc1 | 5.89% | 3% | 76.7% | 13.2% | 61.7% | 43.5% | 87.6% | 12% | 58.5% | 1.98%
7 | [O-][S+]1CCN(Cc2ccc(-c3ccc4ncnc(Nc5ccc(OCc6cccc(F)c6)c(Cl)c5)c4c3)o2)CC1 | 5.15% | 2.52% | 2.37% | 81.3% | 83.5% | 88.1% | 99.1% | 77.5% | 95.7% | 7.36%
8 | COc1cc2ncn(-c3cc(OCc4ccccc4C(F)(F)F)c(C(=O)N(C)C)s3)c2cc1OC | 0.02% | 0.21% | -0.91% | 0.21% | 0.03% | -1.55% | -0.64% | -1.32% | -1.92% | -1.33%
9 | COc1ccc(-c2nn3ncccc3c2-c2ccnc(Nc3ccc4c(c3)OCCO4)n2)cc1 | 2.25% | 17.7% | 79.8% | 0.51% | 34.1% | 8.22% | 57.4% | 5.78% | 34.3% | 0.7%
10 | COc1ccc(-c2cc3c(N)ncnc3o2)cc1 | -0.98% | -0.42% | 0.02% | 0.82% | 2% | 0.82% | -0.02% | -0.61% | -1.15% | -2.23%
11 | CS(=O)(=O)CCNCc1ccc(-c2ccc3ncnc(Nc4ccc(OCc5ccccc5)c(C(F)(F)F)c4)c3c2)o1 | 3.7% | 1.76% | 1.84% | 12.5% | 71.2% | 9.52% | 50.1% | 17.8% | 41.7% | 2.35%
12 | Fc1ccc(-c2cc(-c3c[nH]nc3-c3ccccn3)ccn2)cc1 | 6.45% | 1.07% | 1.14% | 0.04% | 1.67% | 3.93% | 8.78% | 4% | 7.94% | 3.06%
13 | COC(=O)c1sc(-n2cnc3cc(OC)c(OC)cc32)cc1OCc1ccccc1C(F)(F)F | 0.42% | 2.46% | 2.44% | -0.33% | 2.22% | 1.6% | 6.95% | 3.31% | 0.15% | 1.36%
14 | NC(=O)c1sc(-n2cnc3ccc(C(F)(F)F)cc32)cc1OCc1ccccc1Br | 4.85% | 1.6% | 0.21% | 0% | -1.55% | 1.72% | 4.51% | 4.73% | 1.73% | 2.11%
15 | COc1cc(N2CCN(C(C)C)CC2)ccc1Nc1nc(Nc2ccc(F)cc2C(N)=O)c2cc[nH]c2n1 | 0.44% | 0.99% | 0.35% | 5.2% |  | 1.78% | 39.2% | 3.8% | 23.1% | 26.4%
16 | COc1cc(/C=N/Nc2ncnc3[nH]ncc23)ccc1O | 24.9% | 1.42% | 2.31% | 2.77% | 8.71% | 4.32% | 7.89% | 2.91% | 4.72% | 1.39%
17 | COc1cc2c(cc1Nc1nc(Nc3ccsc3C(N)=O)c3cc[nH]c3n1)N(C(=O)CN(C)C)CCC2(C)C | 0.65% | 4.88% | 1.72% | 1.56% | 9.19% | 5.69% | 33.1% | 1.86% | 14.5% | 26.6%

Row | SMILES | inhibition [1] | inhibition [2] | inhibition [3] | inhibition [4] | inhibition [5] | inhibition [6] | inhibition [7] | inhibition [8] | inhibition [9] | inhibition [10]
18 | CCN1CCC(CC(=O)Nc2n[nH]c3nnc(-c4cccc(F)c4F)cc23)CC1 | 4.47% | 1.59% | 1.68% | -0.65% | 2.31% | -0.92% | 3.4% | 0.65% | -0.91% | -0.06%
19 | O=S(=O)(CCNCc1ccc(-c2ccc3ncnc(Nc4ccc(OCc5cccc(F)c5)c(Cl)c4)c3c2)o1)c1ccccc1 | 6.6% | 5.04% | 6.18% | 65.3% | 83.3% | 32.6% | 79.5% | 39.2% | 78.2% | 2.92%
20 | COc1ccc2c(-c3ccnc(Nc4cccc(OC(F)(F)F)c4)n3)cnn2n1 | 12.2% | 1.53% | 3.16% | 1.3% | 2.97% | 4.17% | 5.43% | 2.8% | 4.76% | 2.35%
21 | O=C(O[C@H]1CN[C@H](C#Cc2cc3ncnc(Nc4ccc(Cc5ccccc5)cc4)c3s2)C1)N1CCOCC1 | 2.39% | -1.8% | -1.26% | 27.8% | 69.9% | 1.68% | 11.4% | 15.1% | 26.9% | 1.18%
22 | Cc1cccc2c1NC(=O)/C2=N\Nc1ccc(S(N)(=O)=O)cc1 | 4.79% | 1.44% | 1.81% | 5.97% | 9.39% | 3.74% | 5.52% | 1.86% | 0.73% | -0.7%
23 | c1cc(-c2cnn3nc(N4CCOCC4)ccc23)nc(NC2CC2)n1 | 5.31% | 1.38% | 3.9% | 4.04% | 6.33% | 5.72% | 2.16% | 3.88% | 2.28% | 2.15%
24 | CCc1nn2ncccc2c1-c1ccnc(NC2CC2)n1 | 1.97% | 1.02% | 1.6% | 2.78% | 4.33% | 1.84% | 0.95% | 1.81% | 2.47% | 1.44%
25 | FC(F)(F)c1cccc(-c2nn3ncccc3c2-c2ccnc(Nc3ccc4c(c3)OCCO4)n2)c1 | 4.25% | 1.27% | 16.5% | 5.52% | 45.3% | 5.51% | 55.7% | 8.83% | 33.4% | 2.2%
26 | NS(=O)(=O)c1ccc(Nc2ncc(-c3ccccc3)o2)cc1 | 5.89% | 1.76% | 4.71% | 1.02% | 1.18% | 2.83% | 6.04% | 2.61% | 2.73% | 0.68%
27 | Cc1ccc(O)cc1Nc1ccnc2cc(-c3ccccn3)ccc12 | 57.1% | 20.3% | 74% | 57.7% | 91.9% | 88.8% | 97.8% | 59.8% | 91.9% | 5.49%
28 | Cc1ccc2c(-c3ccnc(Nc4ccccc4)n3)c(-c3ccc(F)cc3)nn2n1 | 14.5% | 31.2% | 83.3% | 47.1% | 78.4% | 85.8% | 97.4% | 51.8% | 87.8% | 8.63%
29 | c1ccc(COc2ccc(Nc3ncnc4ccc(-c5ccco5)cc34)cc2)cc1 | 1.89% | 0.26% | 1.14% | 64.3% | 86.1% | 9.89% | 39.4% | 22.1% | 36.1% | 1.47%
30 | COc1cccc(-n2ncc3c(N/N=C/c4ccc(F)cc4)ncnc32)c1 | 11.4% | 1.69% | 4.36% | 0.53% | 7.92% | 11.6% | 34.9% | 5.16% | 12% | 1.96%
31 | CCCN(CCS(C)(=O)=O)Cc1ccc(-c2ccc3ncnc(Nc4ccc(OCc5cccc(F)c5)c(Cl)c4)c3c2)o1 | 5.5% | 1.06% | 1.68% | 77.6% | 78.4% | 53.4% | 95% | 53% | 88.2% | 2.23%
32 | Fc1cccc(COc2ccc(Nc3ncnc4sc(-c5ccco5)cc34)cc2Cl)c1 | 2.56% | 3.86% | 4.41% | 71.9% | 81.9% | 15.2% | 54.8% | 30.2% | 51% | 1.83%
33 | CCOc1ccc2c(-c3ccnc(Nc4cccc(C(F)(F)F)c4)n3)cnn2n1 | 1.6% | 4.46% | 6.02% | 0.09% | 1.97% | 0.87% | -1.72% | 1.44% | -0.42% | -0.02%

— ChEMBL document CHEMBL1961873, “Compounds: GSK PKIS; Assays: Nanosyn kinase panel” (2012)
